{
  "source": "PubChem BioAssay AID485346",
  "about": "(Sanford-Burnham Center for Chemical Genomics, 2010)",
  "note": "Screen size: about 330,000 compounds; about 10,000 (3%) were called active.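 The calls were made as follows: active = inhibition of at least 50% at 8 µM in the primary screen; inactive = the rest.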 What follows is part of a selection rich in actives, with near analogues and random picks from the rest.",
  "data": [
    {"biological_target": "Protein Mdm4 (Homo sapiens) + E3 ubiquitin-protein ligase Mdm2 (Homo sapiens) (UniProt O15151+Q00987)", "sequence (O15151 whole entry, looked up)": "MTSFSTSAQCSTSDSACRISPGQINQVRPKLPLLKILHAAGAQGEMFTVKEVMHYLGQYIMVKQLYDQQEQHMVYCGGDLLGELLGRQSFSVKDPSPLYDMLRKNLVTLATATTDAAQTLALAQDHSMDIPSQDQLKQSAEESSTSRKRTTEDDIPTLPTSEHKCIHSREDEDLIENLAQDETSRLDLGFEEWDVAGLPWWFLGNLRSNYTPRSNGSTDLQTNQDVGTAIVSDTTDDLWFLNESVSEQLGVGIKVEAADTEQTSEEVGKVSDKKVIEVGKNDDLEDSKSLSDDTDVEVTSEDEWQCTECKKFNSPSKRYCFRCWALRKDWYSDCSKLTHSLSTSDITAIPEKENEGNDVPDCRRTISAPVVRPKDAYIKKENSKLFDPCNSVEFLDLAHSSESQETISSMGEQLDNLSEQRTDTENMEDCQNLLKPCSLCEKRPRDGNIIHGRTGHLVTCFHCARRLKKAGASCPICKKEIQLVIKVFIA", "sequence (Q00987 whole entry, looked up)": "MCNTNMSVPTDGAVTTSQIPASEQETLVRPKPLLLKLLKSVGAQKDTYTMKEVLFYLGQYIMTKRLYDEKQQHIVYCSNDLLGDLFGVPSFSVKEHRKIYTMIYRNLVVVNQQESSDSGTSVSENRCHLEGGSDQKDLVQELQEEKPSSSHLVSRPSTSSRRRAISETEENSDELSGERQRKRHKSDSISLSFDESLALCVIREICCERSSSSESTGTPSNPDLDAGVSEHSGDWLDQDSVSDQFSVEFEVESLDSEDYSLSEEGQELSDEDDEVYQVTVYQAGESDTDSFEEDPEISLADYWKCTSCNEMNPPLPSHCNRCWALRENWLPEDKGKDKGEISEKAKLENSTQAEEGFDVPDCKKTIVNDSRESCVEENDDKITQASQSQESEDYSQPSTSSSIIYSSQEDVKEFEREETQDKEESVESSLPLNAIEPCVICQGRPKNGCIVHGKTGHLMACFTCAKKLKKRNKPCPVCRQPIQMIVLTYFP", "assay": "disruptors of Mdm2/MdmX RING complex – cell-based, luminescence, split luciferase, SaOS-2, uHTS, primary screen (AID 485346)", "conditions": "SaOS-2 split-luciferase Mdm2/MdmX complementation, at 8 µM, active compounds read high", "values": [
      {"compound": "COc1ccc(C(=O)NC(C)Cn2nc(C)cc2C)cc1OC1CCN(C(C)=O)CC1", "note": "(centres undefined)", "inhibition": "2.18% (inactive)"},
      {"compound": "COCCCNC(=O)CN1CCN(Cc2ccccc2Cl)C1=O", "inhibition": "-6.08% (inactive)"},
      {"compound": "COc1ccc(/C=C/C(=O)N2CCCC2)cc1OC", "inhibition": "5.87% (inactive)"},
      {"compound": "COc1ccccc1N1CCN(C(=O)c2cc(=O)c3cc(C)ccc3o2)CC1", "inhibition": "40.1% (inactive)"},
      {"compound": "O=S(=O)(c1cccs1)N1CCN(CCOc2ccccc2)CC1", "inhibition": "14.3% (inactive)"},
      {"compound": "COc1ccc(CC(=O)N/N=C(\\C)c2ccccn2)cc1", "inhibition": "56.7% (active)"},
      {"compound": "CCOc1ccc(C(=O)CCC(=O)Nc2ccncc2)cc1", "inhibition": "13.9% (inactive)"},
      {"compound": "O=C(COC(=O)c1ccccn1)NNC(=O)c1ccc(Br)cc1", "inhibition": "2.38% (inactive)"},
      {"compound": "Cc1ccc(C)c(OCCC(=O)OCC(=O)NC(=O)NCc2ccccc2)c1", "inhibition": "6.63% (inactive)"},
      {"compound": "COCCNC(=O)C(OC(=O)c1cccs1)c1ccc(F)cc1", "note": "(centres undefined)", "inhibition": "4.05% (inactive)"},
      {"compound": "CCOC(=O)C1=C(C)N=C2c3ccccc3C(=O)C2C1c1ccc(Br)cc1", "note": "(centres undefined)", "inhibition": "24% (inactive)"},
      {"compound": "O=C(N[C@H]1C/C=C\\C(c2cccc(F)c2)N(Cc2ccccc2)C(=O)C1)OCC1c2ccccc2-c2ccccc21", "note": "(some centres undefined)", "inhibition": "2.78% (inactive)"},
      {"compound": "Cc1ccc2occ(/C=N/NC(=O)c3ccccc3C)c(=O)c2c1", "inhibition": "68.7% (active)"},
      {"compound": "CNC(=S)N/N=C/c1ccc(N2CCOCC2)s1", "inhibition": "-16.1% (inactive)"},
      {"compound": "O=C(NNC(=O)c1cc(S(=O)(=O)N2CCCCC2)ccc1Cl)c1ccccc1O", "inhibition": "16.6% (inactive)"},
      {"compound": "COc1ccc(N2CCN(S(=O)(=O)CCNC(=O)C34CC5CC(CC(C5)C3)C4)CC2)cc1", "inhibition": "17.2% (inactive)"},
      {"compound": "CC1=C(C)CC(C(=O)NNC(=O)c2csc3c2CCC(C(C)(C)C)C3)C(C(=O)O)C1", "note": "(centres undefined)", "inhibition": "7.93% (inactive)"},
      {"compound": "Cc1cc(NC(=O)COC(=O)/C=C/c2ccc(C)o2)no1", "inhibition": "8.11% (inactive)"},
      {"compound": "COc1ccc(CNS(=O)(=O)c2cc3c4c(c2)CCN4C(=O)CC3)cc1", "inhibition": "-14.5% (inactive)"},
      {"compound": "Cc1cccc([C@@H]2[C@@H]3C(=O)N(Cc4ccccc4)C(=O)[C@@H]3[C@]3(C)C(=O)N(c4ccc(Br)cc4)C(=O)N23)c1", "inhibition": "53.1% (active)"},
      {"compound": "COCCn1c(C)cc(C(=O)CN2c3cccc4cccc(c34)S2(=O)=O)c1C", "inhibition": "5.95% (inactive)"},
      {"compound": "CC(=O)Oc1c(C(=O)c2nnc(C)o2)c(=O)n(Cc2ccccc2)c2ccccc12", "inhibition": "53.7% (active)"},
      {"compound": "CN(CC(=O)NC(=O)Nc1ccccc1F)Cc1ccccc1", "inhibition": "-18% (inactive)"},
      {"compound": "CCOc1ccc(Nc2nc(Cl)nc(N3CCN(c4ccc(OC)cc4)CC3)n2)cc1", "inhibition": "7.3% (inactive)"},
      {"compound": "CCOC(=O)C(C)N(c1ccccc1Cl)S(C)(=O)=O", "note": "(centres undefined)", "inhibition": "19% (inactive)"},
      {"compound": "COc1ccccc1N1CCN(c2ncnc3sc(C)c(-c4ccccc4)c23)CC1", "inhibition": "69.2% (active)"},
      {"compound": "CN(CC(=O)Nc1c(Cl)cccc1Cl)C(=O)c1ccncc1", "inhibition": "19.3% (inactive)"},
      {"compound": "COc1ccc(/C=C2\\SC(=S)N(CCC(=O)Nc3ccccn3)C2=O)cc1OC", "inhibition": "76.7% (active)"},
      {"compound": "COc1ccc(NS(=O)(=O)c2ccc(NC(=S)NC(=O)/C=C/c3ccc(C)cc3)cc2)nn1", "inhibition": "-0.635% (inactive)"},
      {"compound": "COc1ccc(C(C(=O)NC2CCCC2)N(CCCO)C(=O)Cn2nnc(-c3ccc(C)o3)n2)cc1", "note": "(centres undefined)", "inhibition": "-6.39% (inactive)"},
      {"compound": "CC[C@]1(C(=O)OC)[C@H]2C(=O)N(Cc3ccccc3)C(=O)[C@H]2[C@H]2CN=C(SCc3ccc(Cl)cc3)N21", "inhibition": "99.6% (active)"},
      {"compound": "O=C(NNC1=C(C(=O)C(F)(F)F)CCC1)c1ccncc1", "inhibition": "8.09% (inactive)"},
      {"compound": "NC(=O)c1sc2nc3c(c(-c4ccccc4)c2c1N)CCC3", "inhibition": "57.3% (active)"},
      {"compound": "Cc1cc([N+](=O)[O-])nn1CC(=O)Nc1ccc(Cc2ccncc2)cc1", "inhibition": "2.13% (inactive)"},
      {"compound": "C/C=C/C=C/C(=O)OCC(=O)Nc1ccc(Cl)cc1", "inhibition": "23.8% (inactive)"},
      {"compound": "COc1cccc2[nH]c(C(=O)NCCc3ccccc3)cc12", "inhibition": "-35.8% (inactive)"},
      {"compound": "CC(=NCC1CCCO1)c1c(O)[nH]c(=O)[nH]c1=O", "note": "(centres undefined)", "inhibition": "60.2% (active)"},
      {"compound": "CC(=O)N(CCCN(C)C)c1nc2ccc(C)cc2s1", "inhibition": "-16.8% (inactive)"},
      {"compound": "O=C(CNc1ccccc1N1CCCC1=O)Nc1cc(Cl)ccc1-n1cncn1", "inhibition": "0.059% (inactive)"},
      {"compound": "Cc1cc2oc(=O)cc(CN3CCN(Cc4ccccc4)CC3)c2cc1C", "inhibition": "-23.1% (inactive)"},
      {"compound": "CCn1c(CNC(=O)c2cc(OC)c(OC)c(OC)c2)cc2cc(C)ccc21", "inhibition": "18.3% (inactive)"},
      {"compound": "COC(=O)C1=C(N)Oc2cc(C)[nH]c(=O)c2C1c1ccc(Cl)cc1", "note": "(centres undefined)", "inhibition": "-16.2% (inactive)"},
      {"compound": "CCOC(=O)c1ccc(NC(=O)CCn2c(=O)oc3ccccc32)cc1", "inhibition": "8.91% (inactive)"},
      {"compound": "Cc1ccc(-c2nc(C)sc2CC(=O)OCC(=O)Nc2c(F)cccc2F)cc1", "inhibition": "7.55% (inactive)"},
      {"compound": "OC(CNC1CCCC1)COc1ccc(F)cc1", "note": "(centres undefined)", "inhibition": "7.59% (inactive)"},
      {"compound": "COc1ccc(OC)c(NC(=O)c2sc3nc(C)cc(C)c3c2N)c1", "inhibition": "58.3% (active)"},
      {"compound": "COc1ccc(CNC(=O)C(c2ccc(O)cc2)N(Cc2ccco2)C(=O)c2snc(C(N)=O)c2N)cc1", "note": "(centres undefined)", "inhibition": "54.5% (active)"},
      {"compound": "CCN(CC)S(=O)(=O)c1ccc(-c2cn3ccc(C)cc3n2)cc1", "inhibition": "-58.3% (inactive)"},
      {"compound": "COc1ccc(-n2nc3c(N4CCC(C(=O)NCc5ccccc5)CC4)nnc(C)c3c2C)cc1", "inhibition": "40.9% (inactive)"},
      {"compound": "NC(=S)N/N=C/c1coc2cc(Cl)ccc2c1=O", "inhibition": "-1.23% (inactive)"},
      {"compound": "CN(NC(=O)c1ccccc1F)c1nc(C(F)(F)F)nc2ccccc12", "inhibition": "60.3% (active)"},
      {"compound": "Cc1cc(C)n2nc(C(=O)OC(C)C(=O)c3cc(C)c(C)cc3C)nc2n1", "note": "(centres undefined)", "inhibition": "1.62% (inactive)"},
      {"compound": "O=C(c1ccc[nH]c1=S)N1CCN(S(=O)(=O)c2ccc(Br)cc2Cl)CC1", "inhibition": "2.6% (inactive)"},
      {"compound": "Cc1ccccc1CN1C(=O)c2ccccc2Sc2ccc(C(=O)NCCCN3CCOCC3)cc21", "inhibition": "24.3% (inactive)"},
      {"compound": "O=C(CSc1nccn1-c1cccc(F)c1)NC1CCCC1", "inhibition": "6.79% (inactive)"},
      {"compound": "Cc1c(CNCCc2ccccc2)c(C(=O)O)c(C)n1-c1ccccc1", "inhibition": "8.96% (inactive)"},
      {"compound": "Cc1ccc(-c2ccc(=O)n(CC(=O)NCCCN3CCCCC3)n2)cc1", "inhibition": "2.15% (inactive)"},
      {"compound": "Cc1ccc2nc(-c3ccc(Br)cc3)cn2c1", "inhibition": "61.7% (active)"},
      {"compound": "CCOc1ccc(NC(=O)c2nc(SCC)ncc2Cl)cc1", "inhibition": "46.8% (inactive)"}
    ]}
  ]
}
